From PMC6664820, “Novel natural and synthetic inhibitors of solute carriers SGLT1 and SGLT2” (Pharmacology Research & Perspectives, 2019) come the findings set out here.

Screen size: about 1,900 compounds; about 40 (2%) showed an effect of 50% or more. The sample as a whole holds a higher share of strong results than the screen did.

For this assay, the target named is human SGLT1 (hSGLT1) (human, UniProt P13866). Nature of the assay: primary screen, percent of control activity; higher = less effect of the substance. More on the design: single well. The following applies: 50 µM. The protocol: Two days before the assay, CHO‐wild type and CHO‐hSGLT1 cells were seeded in maintenance medium at 25 000 cells/well in clear‐bottom black 96‐well cell culture plates. Before the assay, cells were washed 3 times with 150 μL/well D‐glucose free DMEM with 0.3% (w/v) BSA. Library compounds at 50 μmol/L (singlicate) prepared in D‐glucose free DMEM with 160 μmol/L 1‐NBD‐glucose and 0.3% (w/v) BSA and negative controls (triplicate) were added at 100 μL/well and placed in a humidified incubator at 37°C with 5% CO2 for 90 minutes. Next, cells were washed 3 times with DMEM with 0.3% (w/v) BSA (150 μL/well). Care was taken to remove all medium after the last wash. Finally, 1‐NBD‐glucose was extracted from the cells by adding 10 μL/well isopropanol and orbital shaking for 5 minutes at 600 rpm, followed by incubation in the dark for 30 minutes. Fluorescence was measured on a Tecan Infinite M200 Microplate Reader (Tecan, Männedorf, Switzerland) with excitation at 445 nm and emission at 525 nm. The amount of 1‐NBD‐glucose taken up by the CHO‐wild type or CHO‐hSGLT1 cells in the presence or absence of test compounds was interpolated from 1‐NBD‐glucose calibration standards. The background uptake by CHO‐wild type was subtracted from the uptake by CHO‐hSGLT1. Background corrected uptake with test compound was expressed as a percentage of corrected uptake without test compound.
human SGLT1 (hSGLT1), sequence (P13866 whole entry, looked up): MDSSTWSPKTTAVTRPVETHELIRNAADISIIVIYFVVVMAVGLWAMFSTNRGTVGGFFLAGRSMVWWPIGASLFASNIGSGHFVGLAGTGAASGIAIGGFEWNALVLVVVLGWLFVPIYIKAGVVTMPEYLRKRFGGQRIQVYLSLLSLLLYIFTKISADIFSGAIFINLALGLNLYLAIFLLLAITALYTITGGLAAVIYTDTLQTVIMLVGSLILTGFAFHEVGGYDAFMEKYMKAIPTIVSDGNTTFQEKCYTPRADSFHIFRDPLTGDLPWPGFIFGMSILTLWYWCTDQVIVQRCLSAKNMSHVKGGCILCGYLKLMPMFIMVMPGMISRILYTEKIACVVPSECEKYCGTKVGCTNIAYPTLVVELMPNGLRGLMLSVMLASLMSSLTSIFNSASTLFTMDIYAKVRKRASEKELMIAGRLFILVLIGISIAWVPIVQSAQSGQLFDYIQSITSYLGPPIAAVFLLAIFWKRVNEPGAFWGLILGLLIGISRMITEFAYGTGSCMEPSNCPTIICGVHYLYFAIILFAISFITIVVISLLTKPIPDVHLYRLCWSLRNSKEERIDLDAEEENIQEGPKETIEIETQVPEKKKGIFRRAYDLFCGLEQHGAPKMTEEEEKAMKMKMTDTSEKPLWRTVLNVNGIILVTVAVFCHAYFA
For the molecule `Cc1cc(O)c2c(c1O)C(=O)c1c(O)cc(C)c(O)c1C2=O`, the “NORMALIZED SGLT1 ACTIVITY (%)” value turned out to be 127%.

On to `COc1ccc(-c2cc(=O)c3c(O)cc(O[C@H]4O[C@H](CO[C@@H]5O[C@@H](C)[C@H](O)[C@@H](O)[C@H]5O)[C@@H](O)[C@H](O)[C@H]4O)cc3o2)cc1`, for which the “NORMALIZED SGLT1 ACTIVITY (%)” value is given as 121%.

For `OCCN1CCN(CCCN2c3ccccc3Sc3ccc(Cl)cc32)CC1`, the “NORMALIZED SGLT1 ACTIVITY (%)” value was 17%.

As for `CCN1CCCC(OC(=O)C(c2ccccc2)c2ccccc2)C1.Cl` (centres unmarked), the “NORMALIZED SGLT1 ACTIVITY (%)” value is 90%.

Turning to `Cc1c(O)c(C(=O)CC(C)C)c2oc3c(C(=O)CC(C)C)c(O)c(C)c(O)c3c2c1O`, the “NORMALIZED SGLT1 ACTIVITY (%)” value turned out to be 107%.

Consider `O=C(Cn1ccnc1[N+](=O)[O-])NCCO`, for which the “NORMALIZED SGLT1 ACTIVITY (%)” value came to 119%.

Regarding `CN(Cc1cc(Br)cc(Br)c1N)C1CCCCC1.Cl`, the “NORMALIZED SGLT1 ACTIVITY (%)” value stood at 44%.

In the case of `CC(=O)OCC(=O)[C@H]1CC[C@H]2[C@@H]3CCC4=CC(=O)CC[C@]4(C)[C@H]3CC[C@]12C`, the “NORMALIZED SGLT1 ACTIVITY (%)” value was 114%.

`Cl.O=C(O)C1=CCNCC1`: the “NORMALIZED SGLT1 ACTIVITY (%)” value is reported as 111%.

As to `O=C(O)c1cc(O)ccc1O`, the “NORMALIZED SGLT1 ACTIVITY (%)” value is listed as 145%.

`CC[C@H](C)[C@H](N)C(=O)N1CCC[C@H]1C(=O)N[C@H](C(=O)O)[C@@H](C)CC`: the “NORMALIZED SGLT1 ACTIVITY (%)” value is given as 98%.

Regarding `O=C([O-])CF.[Na+]`, the “NORMALIZED SGLT1 ACTIVITY (%)” value amounted to 96%.

As for `COC(=O)[C@@]1(C)CCC[C@]2(C)c3ccc(O)c(C(C)C)c3CCC12` (some centres unmarked), the “NORMALIZED SGLT1 ACTIVITY (%)” value was 138%.

As to `ClC1=C(Cl)C2(Cl)C3C4C=CC(C4)C3C1(Cl)C2(Cl)Cl` (centres unmarked), the “NORMALIZED SGLT1 ACTIVITY (%)” value is recorded as 96%.

For the molecule `CCC(CCC(C)[C@H]1CCC2C3CC=C4C[C@@H](O)CC[C@]4(C)C3CC[C@@]21C)C(C)C` (some centres unmarked), the “NORMALIZED SGLT1 ACTIVITY (%)” value is recorded as 106%.

On to `CN(C)CC/C=C1\c2ccccc2Sc2ccc(Cl)cc21.Cl`, for which the “NORMALIZED SGLT1 ACTIVITY (%)” value is listed as 87%.

In the case of `O=C(Cc1ccccc1)NO`, the “NORMALIZED SGLT1 ACTIVITY (%)” value was 95%.

Regarding `C[N+](C)(C)CCO.[Cl-]`, the “NORMALIZED SGLT1 ACTIVITY (%)” value is 97%.

For `COc1cc(OC)c(OC)cc1C=O`, the “NORMALIZED SGLT1 ACTIVITY (%)” value is on record as 189%.

On to `CS(=O)(=O)O.OC(CCN1CCCCC1)(c1ccccc1)c1ccccc1`, for which the “NORMALIZED SGLT1 ACTIVITY (%)” value stood at 101%.

Regarding `CCOP(=S)(OCC)SCSCC`, the “NORMALIZED SGLT1 ACTIVITY (%)” value was determined as 47%.

In the case of `CC(=O)OCC1=C(C(=O)[O-])N2C(=O)[C@@H](NC(=O)Cc3cccs3)[C@H]2SC1.[Na+]`, the “NORMALIZED SGLT1 ACTIVITY (%)” value was 140%.

With `CC[C@@H](CO)NCCN[C@@H](CC)CO.Cl.Cl`, the “NORMALIZED SGLT1 ACTIVITY (%)” value came to 90%.

As to `C[C@@H]1[C@H]2[C@H](O[C@@H]3O[C@H](CO)[C@@H](O)[C@H](O)[C@H]3O)OC=C(C(=O)O)[C@H]2C[C@@H]1O`, the “NORMALIZED SGLT1 ACTIVITY (%)” value amounted to 123%.

In the case of `CCCCCCCCCN1C[C@H](O)[C@@H](O)[C@H](O)[C@H]1CO`, the “NORMALIZED SGLT1 ACTIVITY (%)” value was determined as 83.2%.

As for `COc1ccc2[nH]cc(CCN)c2c1.Cl`, the “NORMALIZED SGLT1 ACTIVITY (%)” value worked out at 120%.

For `CSc1ccc2c(c1)C(N1CCN(C)CC1)Cc1ccccc1S2.O=C(O)/C=C\C(=O)O` (centres unmarked), the “NORMALIZED SGLT1 ACTIVITY (%)” value is listed as 115%.

`CC(=O)O[C@H]1CC[C@@]2(C)C(CC[C@]3(C)C2C(=O)C=C2C4[C@@H](C)[C@H](C)CC[C@]4(C(=O)O)CC[C@]23C)C1(C)C` (some centres unmarked): the “NORMALIZED SGLT1 ACTIVITY (%)” value was 37%.

For the molecule `COc1ccc2c(=O)cc(-c3ccccc3OC)oc2c1`, the “NORMALIZED SGLT1 ACTIVITY (%)” value is recorded as 139%.

Turning to `COC(=O)CC1C(C)(C)C(OC(C)=O)[C@@H]2[C@@H](OC(C)=O)[C@]34O[C@@]2(O)[C@]1(C)C3CC[C@]1(C)C4=CC(=O)O[C@H]1c1ccoc1` (some centres unmarked), the “NORMALIZED SGLT1 ACTIVITY (%)” value came to 94%.

Regarding `COc1ccc(CCC(=O)c2c(O)cc(O[C@@H]3O[C@H](CO)C(O)[C@H](O)C3O[C@@H]3O[C@@H](C)[C@H](O)[C@@H](O)[C@H]3O)cc2O)cc1O` (some centres unmarked), the “NORMALIZED SGLT1 ACTIVITY (%)” value turned out to be 143%.

Take `CCCCCCCCCc1ccc(O)cc1`: the “NORMALIZED SGLT1 ACTIVITY (%)” value was found to be 107%.

As to `Oc1c(I)cc(I)c2cccnc12`, the “NORMALIZED SGLT1 ACTIVITY (%)” value is recorded as 97%.

For the molecule `Oc1c(Br)cc(Br)c2cccnc12`, the “NORMALIZED SGLT1 ACTIVITY (%)” value came out at 50%.

Consider `Cc1cccc(C)c1NC(=O)C1CCCCN1C.Cl` (centres unmarked), for which the “NORMALIZED SGLT1 ACTIVITY (%)” value was 83%.

`CC(=O)Oc1ccc(Cl)c2cccnc12`: the “NORMALIZED SGLT1 ACTIVITY (%)” value is listed as 202%.

`N#Cc1c(Cl)c(Cl)c(Cl)c(C#N)c1Cl`: the “NORMALIZED SGLT1 ACTIVITY (%)” value is listed as 76%.

For `COc1ccc2c(c1)OC/C(=C/c1ccc(O)c(O)c1)C2=O`, the “NORMALIZED SGLT1 ACTIVITY (%)” value was found to be 249%.

Take `CCCCN1CCCCC1C(=O)Nc1c(C)cccc1C.Cl` (centres unmarked): the “NORMALIZED SGLT1 ACTIVITY (%)” value turned out to be 42%.

In the case of `CC(=O)Oc1ccc(/C=C/c2cc(OC(C)=O)cc(OC(C)=O)c2)cc1`, the “NORMALIZED SGLT1 ACTIVITY (%)” value turned out to be 222%.

For `C[C@H]1[C@H](C)CC[C@]2(C(=O)O)CC[C@]3(C)C(=CC[C@@H]4[C@@]5(C)CC[C@H](O)C(C)(C)[C@@H]5CC[C@]43C)[C@H]12`, the “NORMALIZED SGLT1 ACTIVITY (%)” value was 84%.
